Test results: publication PMC4336329 (PLoS ONE, 2015)
The whole screen tested about 310,000 compounds, of which about 14,000 (4.5%) showed an effect of 50% or more. Effects have a minus sign here. Shown is part of a subset that was picked to be rich in strong results.

Each molecule was assayed against human ether-à-go-go-related gene (hERG) potassium channel (human, UniProt Q12809) (assay: primary screen, population patch clamp on CHO cells stably expressing hERG; higher = less effect of the substance).
human ether-à-go-go-related gene (hERG) potassium channel, sequence (Q12809 whole entry, looked up): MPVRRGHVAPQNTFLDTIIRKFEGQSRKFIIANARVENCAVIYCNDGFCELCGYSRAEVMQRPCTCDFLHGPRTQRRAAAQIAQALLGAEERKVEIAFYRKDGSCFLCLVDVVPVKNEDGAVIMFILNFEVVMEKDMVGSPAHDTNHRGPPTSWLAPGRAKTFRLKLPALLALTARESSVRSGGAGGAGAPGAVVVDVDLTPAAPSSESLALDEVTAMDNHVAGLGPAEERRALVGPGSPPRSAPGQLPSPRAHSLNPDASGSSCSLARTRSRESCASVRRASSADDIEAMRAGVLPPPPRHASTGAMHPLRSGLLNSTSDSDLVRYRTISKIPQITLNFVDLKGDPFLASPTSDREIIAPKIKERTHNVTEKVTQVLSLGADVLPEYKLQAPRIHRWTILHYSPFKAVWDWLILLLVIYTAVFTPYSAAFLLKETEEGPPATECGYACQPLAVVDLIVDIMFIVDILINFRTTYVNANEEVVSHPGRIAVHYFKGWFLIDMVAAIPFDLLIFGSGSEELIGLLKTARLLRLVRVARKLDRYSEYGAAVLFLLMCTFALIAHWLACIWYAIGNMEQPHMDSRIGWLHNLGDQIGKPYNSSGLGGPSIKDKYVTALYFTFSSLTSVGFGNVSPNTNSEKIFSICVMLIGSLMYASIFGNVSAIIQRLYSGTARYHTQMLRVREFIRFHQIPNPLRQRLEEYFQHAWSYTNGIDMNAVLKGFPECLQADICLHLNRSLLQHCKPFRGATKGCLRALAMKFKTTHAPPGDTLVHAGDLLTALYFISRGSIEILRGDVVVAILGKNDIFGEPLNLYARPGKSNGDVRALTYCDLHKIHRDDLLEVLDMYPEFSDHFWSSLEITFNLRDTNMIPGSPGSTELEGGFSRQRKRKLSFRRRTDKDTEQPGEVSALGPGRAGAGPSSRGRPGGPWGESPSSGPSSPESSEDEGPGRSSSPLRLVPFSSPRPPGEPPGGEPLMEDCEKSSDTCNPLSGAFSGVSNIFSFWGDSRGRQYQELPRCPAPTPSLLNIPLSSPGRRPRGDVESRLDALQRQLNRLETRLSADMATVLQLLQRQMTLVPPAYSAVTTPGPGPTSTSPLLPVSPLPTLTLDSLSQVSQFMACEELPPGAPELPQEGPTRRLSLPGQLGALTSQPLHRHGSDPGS
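Further: peak tail current of the secondary pulse compared with the same well before compound.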

Going from Cc1nnc(NC(=O)CN2CCN(Cc3ccc(F)cc3Cl)CC2)s1 to OCCN1CCN(c2ncnc3scc(-c4ccc(F)cc4)c23)CC1, the “hERG current change (%, negative = inhibition) at 10uM” value falls from 8.45% to -22.1%.

Going from Cc1c(Cl)cccc1NC(=O)C1CCCN(S(C)(=O)=O)C1 (centres unmarked) to CCOC(=O)c1ccc(NC(=O)c2ccc(C)c(S(=O)(=O)N3CCOCC3)c2)cc1, the “hERG current change (%, negative = inhibition) at 10uM” value falls from 22% to -33.4%.

Compared with O=C(CN1C(=O)C2CC=C(Cl)CC2C1=O)Nc1ccc(C(=O)O)cc1 (centres unmarked), CC(C)(C)C(=O)N1CCN(c2ccc(NC(=O)c3ccc([N+](=O)[O-])o3)cc2)CC1 is higher in “hERG current change (%, negative = inhibition) at 10uM” value: 3.39% for the first, 10.2% for the second.

Compared with COc1ccc(-c2csc3ncnc(N4CCN(CCO)CC4)c23)cc1, CCN1CCN(c2ncnc3scc(-c4ccc(OC)cc4)c23)CC1 is lower in “hERG current change (%, negative = inhibition) at 10uM” value: -1.12% for the first, -54.6% for the second.

Going from CCN1CCN(c2ncnc3scc(-c4ccc(C)c(C)c4)c23)CC1 to Cc1ccc(-c2csc3ncnc(N4CCN(C)CC4)c23)cc1C, the “hERG current change (%, negative = inhibition) at 10uM” value rises from -76.4% to -18.7%.

Going from CC(C)c1ccc(-c2csc3ncnc(N4CCN(C)CC4)c23)cc1 to CCN1CCN(c2ncnc3scc(-c4ccc(C)cc4)c23)CC1, the “hERG current change (%, negative = inhibition) at 10uM” value falls from -21.6% to -22.5%.

Going from Cc1ccc(-c2csc3ncnc(N4CCN(Cc5ccccc5)CC4)c23)cc1 to Fc1ccc(CN2CCN(c3ncnc4scc(-c5ccccc5)c34)CC2)cc1, the “hERG current change (%, negative = inhibition) at 10uM” value falls from 18% to -39.9%.

Compared with Cc1cc(-c2csc3ncnc(N4CCN(C)CC4)c23)cc(C)c1C, COc1ccc(F)cc1CN1CCN(c2ncnc3scc(-c4ccccc4)c23)CC1 is higher in “hERG current change (%, negative = inhibition) at 10uM” value: -65.2% for the first, -41.6% for the second.

First: COc1ccc(-c2csc3ncnc(N4CCN(c5ccccc5)CC4)c23)cc1
Second: COc1ccc(N2CCN(c3ncnc4scc(-c5ccc(F)cc5)c34)CC2)cc1
The “hERG current change (%, negative = inhibition) at 10uM” value of the first is higher: 12.3% for the first, -0.492% for the second.

Going from CCOc1ccc(CN2CCN(c3ncnc4scc(-c5ccccc5)c34)CC2)cc1 to COc1ccc(CN2CCN(c3ncnc4scc(-c5ccc(F)cc5)c34)CC2)cc1, the “hERG current change (%, negative = inhibition) at 10uM” value rises from -75.3% to -65.8%.

Compared with COc1ccccc1N(C)S(=O)(=O)c1ccc(C(=O)NC(C)c2ccccc2)cc1 (centres unmarked), O=C(NNS(=O)(=O)c1cccc(Cl)c1)c1cc(-c2ccc(F)cc2)nc2ccccc12 is higher in “hERG current change (%, negative = inhibition) at 10uM” value: -43.7% for the first, 11.6% for the second.

Going from COc1ccc(-c2nnc(-c3cc4c(ccc5ccccc54)oc3=O)o2)cc1 to Clc1ccc(CSc2nnc(-c3ccncc3)o2)cc1, the “hERG current change (%, negative = inhibition) at 10uM” value falls from -8.75% to -11.5%.

Going from Cc1csc(NC(=O)CCc2c(C)nc3cc(-c4ccc(Cl)cc4)nn3c2C)n1 to CC/C=C/C(=O)N1CC2(CC(c3cccc(NC(=O)COc4ccc(Cl)cc4)c3)=NO2)C[C@H]1C(N)=O (some centres unmarked), the “hERG current change (%, negative = inhibition) at 10uM” value falls from -2.4% to -64.7%.

First: CCN1CCN(c2ncnc3sc(C)c(-c4ccccc4)c23)CC1
Second: Cc1sc2ncnc(N3CCN(Cc4ccccc4)CC3)c2c1-c1ccccc1
The “hERG current change (%, negative = inhibition) at 10uM” value of the first is lower: -57.1% for the first, -34.8% for the second.

Compared with c1ccc(-c2csc3ncnc(N4CCN(Cc5ccc6c(c5)OCO6)CC4)c23)cc1, O=C(CSc1ncnc2scc(-c3ccccc3)c12)N1CCN(Cc2ccc3c(c2)OCO3)CC1 is higher in “hERG current change (%, negative = inhibition) at 10uM” value: -57.6% for the first, -35.7% for the second.

Going from COc1ccccc1N1CCN(c2ncnc3sc(C)c(-c4ccccc4)c23)CC1 to Fc1ccc(CN2CCN(c3ncnc4scc(-c5ccc(F)cc5)c34)CC2)cc1, the “hERG current change (%, negative = inhibition) at 10uM” value falls from 14.2% to 5.9%.

Compared with CNc1c([N+](=O)[O-])cnn1-c1ccccn1, CN1CCN(C(=O)c2cnn(-c3ccccc3)c2NC(=O)c2ccc([N+](=O)[O-])cc2)CC1 is lower in “hERG current change (%, negative = inhibition) at 10uM” value: -15.5% for the first, -51.6% for the second.

Going from CC(C)(O)C#Cc1ccc(C(=O)NCCc2ccc(S(N)(=O)=O)cc2)cc1 to Cc1ccc(C(=O)COC(=O)CNS(=O)(=O)c2ccc(C)cc2)cc1, the “hERG current change (%, negative = inhibition) at 10uM” value falls from 13.6% to 12.4%.

First: CCOC(=O)C(NC(C)=O)(Nc1ccc(F)cc1)C(F)(F)F (centres unmarked)
Second: CC/C=C/C(=O)N1CC2(CC(c3cccc(NC(=O)CC)c3)=NO2)C[C@H]1C(N)=O (some centres unmarked)
The “hERG current change (%, negative = inhibition) at 10uM” value of the first is lower: -3.72% for the first, 13.6% for the second.

First: O=C(O)c1cnc(-c2ccccc2)nc1Sc1cccc(Cl)c1
Second: Cn1nc(-c2ccccc2)c(CSc2ccccc2Cl)c1Cl
The “hERG current change (%, negative = inhibition) at 10uM” value of the first is higher: 26.7% for the first, 6.46% for the second.

Going from O=C(O)/C(=C\c1cn(-c2ccccc2)nc1-c1cccnc1)NC(=O)c1ccccc1 to CN1CCN(C(=O)c2cnn(-c3ccccc3)c2NC(=O)c2ccccc2)CC1, the “hERG current change (%, negative = inhibition) at 10uM” value falls from 7.21% to -17.8%.

Compared with C/C=C\C=C\C(=O)N1CC2(CC(c3cccc(NC(=O)COc4ccc(Cl)cc4)c3)=NO2)C[C@H]1C(N)=O (some centres unmarked), C/C=C/C(=O)N1CC2(CC(c3cccc(NC(=O)COc4ccc(Cl)cc4)c3)=NO2)C[C@@H]1C(N)=O (some centres unmarked) is higher in “hERG current change (%, negative = inhibition) at 10uM” value: -76.9% for the first, -41.4% for the second.

First: NC(=O)[C@H]1CC2(CC(c3cccc(NC(=O)COc4ccc(Cl)cc4)c3)=NO2)CN1C(=O)c1ccc(Cl)cc1 (some centres unmarked)
Second: C/C=C\C=C/C(=O)Nc1cccc(C2=NOC3(C2)C[C@@H](C(N)=O)N(C(=O)COc2ccc(Cl)cc2)C3)c1 (some centres unmarked)
The “hERG current change (%, negative = inhibition) at 10uM” value of the first is lower: -9.96% for the first, -7.47% for the second.

First: CN1CCN(C(=O)c2cnn(-c3ccccc3)c2NC(=O)c2ccccc2Br)CC1
Second: CN1CCN(C(=O)c2cnn(-c3ccccc3)c2NC(=O)c2ccc(Br)cc2)CC1
The “hERG current change (%, negative = inhibition) at 10uM” value of the first is higher: 3.72% for the first, -81.4% for the second.

First: Cc1cccc(C(=O)Nc2c(C(=O)N3CCN(C)CC3)cnn2-c2ccccc2)c1
Second: O=C(Nc1c(C(=O)N2CCOCC2)cnn1-c1ccccc1)c1ccc([N+](=O)[O-])cc1
The “hERG current change (%, negative = inhibition) at 10uM” value of the first is higher: -15.9% for the first, -16% for the second.
